# Assay outcomes as filed in PubChem.
# In the library only some 7.5% were active in any assay of this set; here they are far more common.
# ELG1 genotox – genotoxicity induction in ELG1-luciferase HEK293T cells; AID 504466; 330,000 tested, 1.3% active; HEK293T ELG1-luciferase reporter, luminescence, 16 h; Potency, µM (doses to about 46 µM), for inactives: top-dose activity change, positive = activation, usual class: activators; note: % of control where 0% means no effect; nearly all actives have a fitted effect of over 60% in size
#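 ELG1-luciferase HEK293T cells, 2,000/well; compound pinned in; 16 hr, 37 °C, 5% CO2; ONE-Glo, 30 min RT; luminescence on CCD imager.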
# Rab9 promoter act – Rab9 promoter activation; 320,000 tested, 2.8% active; Huh7 Rab9 promoter-luciferase reporter, luminescence, 24 h; AID 485297; Potency, µM (highest dose often 9.22 µM), for inactives: at the top dose activation, negative = inhibition, actives largely listed as activators; note: % of control where 0% means no effect; nearly all actives have a fitted effect of over 60% in size
#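 Luminescence read-out: Huh7 cells stably expressing Rab9-luciferase, treated 24 h with compound at 37 °C, then lysed with luciferase reagent for 10 min at ambient before reading.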
# FLuc modulator – firefly luciferase modulation, counter-screen for miR-21 project; P08659; purified FLuc, Km substrates, luminescence inhibition; Potency, µM (series often up to 57.5 µM), for inactives: at the highest dose activity change, negative = inhibition, most hits filed as inhibitors; 360,000 tested, 6.9% active;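 note: plate controls were vehicle for no effect and reference inhibitor for full effect; nearly all actives have a fitted effect of over 55% in size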
# Target sequence (P08659 whole entry, looked up): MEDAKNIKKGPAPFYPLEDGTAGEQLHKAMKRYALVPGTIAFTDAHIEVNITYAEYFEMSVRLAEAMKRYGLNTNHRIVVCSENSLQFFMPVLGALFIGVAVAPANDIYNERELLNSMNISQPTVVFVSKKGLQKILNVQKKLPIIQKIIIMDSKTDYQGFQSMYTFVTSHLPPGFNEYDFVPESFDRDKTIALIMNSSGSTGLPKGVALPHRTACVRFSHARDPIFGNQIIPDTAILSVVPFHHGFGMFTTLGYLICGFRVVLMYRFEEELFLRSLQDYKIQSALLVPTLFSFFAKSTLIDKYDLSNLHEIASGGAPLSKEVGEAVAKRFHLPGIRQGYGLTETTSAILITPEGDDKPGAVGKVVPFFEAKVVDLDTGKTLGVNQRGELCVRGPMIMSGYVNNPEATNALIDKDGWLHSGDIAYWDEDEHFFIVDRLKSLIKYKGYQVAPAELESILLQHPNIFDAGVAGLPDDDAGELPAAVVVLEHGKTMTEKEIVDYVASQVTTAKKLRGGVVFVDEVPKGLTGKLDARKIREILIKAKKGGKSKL
#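 Purified P. pyralis luciferase, 10 nM final, with Km-level 10 uM D-luciferin and 10 uM ATP in 50 mM Tris acetate pH 7.5, 10 mM Mg acetate, 0.01% Tween-20, 0.05% BSA; 6-point qHTS titration about 60 µM downward; luminescence read.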
# SMN2 splice up – enhancers of SMN2 splice variant expression. Potency, µM (doses to about 46.1 µM), inactives show at the highest dose activity change, positive = activation, most hits filed as activators. AID 1458. 210,000 tested, 2.8% active. HEK293 SMN2-luciferase splicing reporter, luminescence, 30-36 h; note: % of control where 0% means no effect; nearly all actives have a fitted effect of over 55% in size
#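 HEK293 cells carry an SMN2 […]–luciferase reporter in which exon 7 inclusion puts luciferase in frame. Cells were plated 10-12 h before compound addition, then incubated 30-36 h at 37C. ONE-Glo luminescence was read; sodium butyrate at 4.5 mM final served as control.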
# NPC1 prom act – activators of NPC1 promoter. Huh7 NPC1 promoter luciferase reporter, 24 h. Potency, µM (highest dose often 9.22 µM), without a hit: top-dose activation, hits mostly activators. 320,000 tested, 2.4% active; note: % of control where 0% means no effect; nearly all actives have a fitted effect of over 60% in size
#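 Luminescence from an NPC1 promoter-driven luciferase reporter in stably transfected Huh7 cells was measured after 24 h compound treatment at 37 °C, followed by 10 min ambient incubation with luciferase detection reagent.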
# Luc counter – blocks Kinase-Glo luciferase, a counter-screen artifact | AID 1379 | Potency, µM (highest dose often 38.3 µM), inactives show at the top dose activity change, negative = inhibition, actives largely listed as inhibitors | Kinase-Glo luciferase, ATP luminescence, 8 min | 200,000 tested, 0.28% active; note: % is set by controls: 0 for no effect and ±100 for the full control effect; nearly all actives have a fitted effect of over 60% in size
#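 Recombinant Kinase-Glo luciferase, 10 uM ATP (linear range), luciferin; imidazole pH 7.2 / KCl / MgCl2 / Tween / BSA buffer; 8 min RT; luminescence.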
# * hit, by the source's call; ? = inconclusive; / = no result given; [ ] = dose if it differs, or a comment. Calls come from the whole dose curve; as a rule, active = well fitted curve in the direction sought with a large enough effect; inconclusive = small, poorly fitted or top-dose-only effect, or another doubt; inactive = no such curve, though single readings can be large; an effect the other way counts as inactive or inconclusive. Potency is the fitted concentration of half-maximal effect.
SMILES,ELG1 genotox,Rab9 promoter act,FLuc modulator,SMN2 splice up,NPC1 prom act,Luc counter
NCCC[C@@H](CC(=O)N[C@@H]1CCNC[C@H]1C(=O)N[C@H](CC(=O)N[C@@H](CCC(=O)O)CC(=O)O)Cc1ccccc1)NC(=O)C[C@H](Cc1ccccc1)NC(=O)[C@@H]1CNCC[C@H]1N,/,/,/,-3%,/,3%
COc1ccccc1NC(=O)c1cc(-c2ccc(OC)c(OC)c2)nc2ccccc12,-1%,2%,9.5µM*,/,0%,/
Cc1nn(-c2ccccc2)c(Cl)c1/C=N/Nc1nc2ccccc2n1C,8%,?,2.4µM*,11µM*,3.5µM*,-28%
N=c1oc2ccccc2cc1C(=O)Nc1ccccc1,0.82µM*,1.3µM*,0.76µM*,/,0.5µM*,/
Cc1cc(C)c2c(=O)n(CC(=O)Nc3ccc(Br)c(C)c3)sc2n1,0%,0%,8.5µM*,/,1%,/
CCCCc1cc(=O)oc2cc(OCC(=O)Nc3ccccn3)ccc12,13µM*,4.5µM*,21µM*,/,?,/
C=CCc1ccc(OCc2ccc(C(=O)Nc3ccc(NC(C)=O)cc3)o2)c(OC)c1,12%,0.4µM*,?,2.8µM*,1.1µM*,/
Cc1ccc(NC(=O)COc2ccccc2C(N)=O)cc1S(=O)(=O)N1CCCCCC1,-3%,-26%,24µM*,/,-22%,/
COc1ccc(C(=O)Cc2cc(OC)c(OC)cc2[N+](=O)[O-])c(OC)c1,4%,22%,17µM*,0%,17%,6%
O=c1[nH]c2ccc(NS(=O)(=O)c3ccc(F)cc3)cc2s1,/,/,-9%,/,/,/
Cc1ccc(O)c(C(=O)CC(=O)c2ccc(Cl)cc2)c1,?,?,24µM*,/,15%,/
Fc1ccc(-c2cnn3c(-c4ccncc4)ccnc23)cc1,7%,0.4µM*,1.2µM*,4.5µM*,0.35µM*,-5%
CC(=O)c1ccc(NC(=O)C(C)n2nc(-c3ccccc3)ccc2=O)cc1 (configuration not stated),/,/,0%,1%,/,/
O=C(NNC(=O)c1ccc(O)cc1O)c1ccc(Cl)cc1,?,5%,?,14%,14%,2%
COc1ccc(C(=O)N2CCN(C(=O)c3cc(OC)c(OC)c(OC)c3)CC2)cc1,-4%,-6%,7%,10%,-4%,1%
O=C(Nc1ccc(F)cc1F)c1ccc2ncsc2c1,13%[9.26 µM],4µM*,27µM*,/,2.5µM*,/
O=C(c1ccc2nc(N3CCOCC3)sc2c1)N1CCCC1,14%,2%,3%,-15%,1%,-4%
Cc1c(C(=O)NCc2ccccc2Br)oc2c1-c1[nH]ncc1CC2,/,/,-3%,/,/,/
COc1cccc(NC(=O)c2sc3nc(C)c(C(=O)Nc4ccc(C)cc4C)c(-c4ccccc4Cl)c3c2N)c1,/,/,-8%,4%,/,/
ClCc1csc(N/N=C/c2cccs2)n1,1%,21%,15µM*,/,4%,/
CN(C)c1ccc(N=Cc2nc(-c3ccccc3)oc2O)cc1,10%,29%,?,-3%,?,-3%
OC1CCCN(c2c3c(nc4cc(-c5cccc(F)c5)nn24)CCCC3)C1 (configuration not stated),?,?,?,11µM*,?,4%
CCN1CCN(Cc2ccc(NC(=O)c3cc(NC(=O)C(=O)c4c[nH]c5ccccc45)cc(OC)c3)cc2C(F)(F)F)CC1,-16%,-4%,9.5µM*,/,-5%,/
O=C(COc1ccc(Cl)cc1)OCc1csc(Nc2ccccc2)n1,2%,-2%,-17%,-7%,-1%,1%
COc1ccc(NC(=O)c2cc(C3CC3)nc3c2c(C)nn3-c2ccccc2)c(OC)c1,/,/,-6%,/,/,/
SMILES,ELG1 genotox,Rab9 promoter act,FLuc modulator,SMN2 splice up,NPC1 prom act,Luc counter
Nc1nnc(/C=C/c2ccccc2)s1,?,?,24µM*,/,?,-8%
CCOCCCNC(=O)c1ccc(OC)cc1,?,29%,3%[2.3 µM],28µM*,14%,0%
Fc1ccc(/C=N/c2c(-c3ccc(F)cc3)nc3n2CCS3)cc1,2%,-7%,1%,7%,0%,-3%
O=C(Cc1ccccc1[N+](=O)[O-])OCN1C(=O)c2ccccc2C1=O,5%,10%,9.5µM*,/,-10%,/
CCOC(=O)Nc1ccc2c(c1)ncn2C1CCCCC1,12%,22%,-1%[2.3 µM],22%,3%,-5%
CC(=O)Nc1ccc(/C=N/Nc2nc3ccccc3[nH]2)cc1,-8%,?,12µM*,-29%,?,-12%
COc1ccc(S(=O)(=O)c2c(SC)nn(CC(=O)Nc3cccc(C)c3C)c2N)cc1,/,/,-6%,/,/,/
Cc1ccc(-c2nn(-c3ccccc3)cc2C2CC(c3cccs3)=NN2C(=O)CCC(=O)O)cc1 (configuration not stated),4%,-1%,0%,-14%,0%,1%
CC1(C)C(=O)C=C[C@@]2(C)C1C=C[C@@]1(C)C2CC[C@@]2(C)C(c3ccoc3)OC(=O)C3OC312 (some centres not stated),/,/,/,-118%,/,-7%
Cc1cccc(Nc2nnc(SCC(=O)NC3CCCc4ccccc43)s2)c1 (configuration not stated),-8%,-2%,6µM*,-36%,-6%,3%
COc1ccc(-c2cc(C(=O)NCC3CCCO3)on2)cc1OC (configuration not stated),5%,-4%,-9%,/,-5%,/
c1ccc2c(c1)oc1c(Nc3ccc4c(c3)OCO4)ncnc12,5.8µM*,1µM*,2.1µM*,?,1.4µM*,-10%
COc1ccc(C(=O)Nc2ccc3cn[nH]c3c2)c(OC)c1,?,?,6µM*,13µM*,?,2%
CC(=O)c1ccc(NC(=O)CSc2nnc(-c3ccncc3)n2-c2ccccc2)cc1,/,/,-3%,/,/,/
CCNC(=O)COc1ccc(Br)cc1Cl,?,30%,?,10%,26%,0%
Cn1cccc1C(=O)C(=O)Nc1ccccc1,?,0.63µM*,5.4µM*,13µM*,0.56µM*,13µM*
